# Measurements published in PubChem BioAssay (Tox21).
# Values joined by “and” are separate entries in the source; they are usually repeats but may differ in a detail not shown here. Equal values may be shown once. A structure can be active in one record and inactive in another. Active and inactive are the calls of the source. Unless noted, calls follow the shape of the dose curve; as a rule, active = well fitted curve in the direction sought with a large enough effect in the repeat runs; inconclusive = weak or mixed curves; inactive = no such curve, though single readings can be large; an effect the other way counts as inactive or inconclusive.
# Key:
# [1] = qHTS assay to identify small molecule antagonists of the glucocorticoid receptor (GR) signaling pathway - cell viability counter screen (AID 720693); also: % is scaled to controls: 0 for no effect and ±100 for the full control effect; nearly all actives have a fitted effect of over 55% in size
# [2] = qHTS assay for identifying genotoxic compounds that show differential cytotoxicity against isogenic chicken DT40 cell lines with known DNA damage response pathways - Rad54/Ku70 mutant cell line (AID 743015); also: nearly all actives have a fitted effect of over 60% in size; also: potency is read from the fitted curve at half-maximal effect
# [3] = qHTS assay to identify small molecule antagonists of the androgen receptor (AR) signaling pathway using the MDA cell line - cell viability counter screen (AID 743041; also: nearly all actives have a fitted effect of over 45% in size; also: potency is read from the fitted curve at half-maximal effect)
# Summary of the method: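 MDA-kb2 AR-luc cells (MMTV-luciferase, AR/GR responsive) treated with compounds plus R1881 agonist for 16 h at 37C. CellTiter-Fluor added at 15.5 h; fluorescence read after 30 min in the same wells.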
# [4] = qHTS assay to identify small molecule antagonists of the thyroid receptor (TR) signaling pathway - cell viability counter screen (AID 743064); also: nearly all actives have a fitted effect of over 50% in size; also: potency is read from the fitted curve at half-maximal effect
# Summary of the method: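 Same-well viability check: GH3.TRE-Luc cells stimulated with 1 nM T3 alongside test compound for 23.5 h, followed by CellTiter-Fluor fluorescence.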
# [5] = qHTS assay to identify small molecule antagonists of the thyroid receptor (TR) signaling pathway (AID 743065); also: nearly all actives have a fitted effect of over 55% in size; also: potency is read from the fitted curve at half-maximal effect
# Summary of the method: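 GH3.TRE-Luc rat pituitary cells (two TREs driving luciferase) were dosed with compound, then stimulated with 1 nM T3 (final) for 23.5 h at 37 C. ONE-Glo luminescence was the read-out, with CellTiter-Fluor fluorescence as the cytotoxicity counter-screen.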
# [6] = system: thyroid hormone receptor (rat, GH3 cells); experiment: qHTS assay to identify small molecule agonists of the thyroid receptor (TR) signaling pathway (AID 743066; calls by dose curve; also: % is scaled to controls: 0 for no effect and ±100 for the full control effect)
# [7] = target: Estrogen receptor (Homo sapiens) (UniProt P03372); experiment: qHTS assay to identify small molecule antagonists of the estrogen receptor alpha (ER-alpha) signaling pathway (AID 743069; active = well fitted curve in the direction sought with a large enough effect in the signal ratio in the repeat runs, not every such curve was filed as active; inconclusive = weak or mixed curves, or effect the other way; inactive = no such curve, though single readings can be large or run the other way; the % refers to the signal ratio; also: % is scaled to controls: 0 for no effect and ±100 for the full control effect)
# Estrogen receptor (Homo sapiens), sequence (P03372 whole entry, looked up): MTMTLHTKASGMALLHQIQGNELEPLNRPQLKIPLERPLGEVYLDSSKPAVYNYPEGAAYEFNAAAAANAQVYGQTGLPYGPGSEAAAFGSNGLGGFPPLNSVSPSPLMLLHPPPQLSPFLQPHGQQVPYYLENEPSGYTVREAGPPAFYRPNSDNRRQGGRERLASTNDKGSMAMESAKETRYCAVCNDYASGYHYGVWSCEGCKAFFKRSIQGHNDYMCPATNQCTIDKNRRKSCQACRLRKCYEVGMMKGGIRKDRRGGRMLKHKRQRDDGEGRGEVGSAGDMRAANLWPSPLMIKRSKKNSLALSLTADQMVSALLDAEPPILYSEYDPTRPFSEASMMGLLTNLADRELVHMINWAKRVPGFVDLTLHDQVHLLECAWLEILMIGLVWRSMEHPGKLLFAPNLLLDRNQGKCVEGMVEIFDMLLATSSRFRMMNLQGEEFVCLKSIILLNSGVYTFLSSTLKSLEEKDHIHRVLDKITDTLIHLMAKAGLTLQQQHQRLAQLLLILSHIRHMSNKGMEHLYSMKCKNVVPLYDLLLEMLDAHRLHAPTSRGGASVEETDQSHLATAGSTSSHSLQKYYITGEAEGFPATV
# Summary of the method: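 HEK293 ER-alpha-UAS-bla GripTite cells, held overnight in 2% charcoal-stripped FBS, 5,000 cells/well, preincubated 4 h, then compound plus 17beta-estradiol for 18 h at 37C. Beta-lactamase read by LiveBLAzer B/G FRET substrate, 2 h at room temperature.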
# [8] = qHTS assay to identify small molecule antagonists of the estrogen receptor alpha (ER-alpha) signaling pathway - cell viability counter screen (AID 743074; calls by dose curve;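 also: HEK293 cells carrying ER-alpha-UAS-bla reporter stimulated with 17beta-estradiol; nearly all actives have a fitted effect of over 45% in size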; also: potency is read from the fitted curve at half-maximal effect)
# [9] = target: Estrogen receptor (Homo sapiens) (UniProt P03372); experiment: qHTS assay to identify small molecule agonists of the estrogen receptor alpha (ER-alpha) signaling pathway (AID 743075; calls by dose curve; also: potency is read from the fitted curve at half-maximal effect; as to activation: % is scaled to controls: 0 for no effect and ±100 for the full control effect); details: HEK293 ER-alpha-UAS-bla, beta-lactamase FRET ratio, 18 h; activation: at 70.1 µM (top of the series)
# [10] = target: Estrogen receptor (Homo sapiens) (UniProt P03372); experiment: qHTS assay to identify small molecule agonists of the estrogen receptor alpha (ER-alpha) signaling pathway using the BG1 cell line (AID 743079); details: BG1Luc4E2 cells, ERE-luciferase agonist, 22 h; also: % is scaled to controls: 0 for no effect and ±100 for the full control effect; nearly all actives have a fitted effect of over 20% in size
# [11] = qHTS assay to identify small molecule antagonists of the estrogen receptor alpha (ER-alpha) signaling pathway using the BG1 cell line (AID 743080; calls by dose curve;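 also: BG1 cells stimulated with 17beta-estradiol alongside compound; nearly all actives have a fitted effect of over 25% in size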; also: potency is read from the fitted curve at half-maximal effect)
# Summary of the method: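 Luminescence from a 4×ERE-luciferase reporter in BG1-Luc-4E2 cells served as read-out. Cells, pre-cultured 5 days in stripped-serum phenol-red-free medium, were exposed to compound with 17beta-estradiol co-stimulation for 21.5 h at 37 C.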
# [12] = qHTS assay to identify small molecule antagonists of the estrogen receptor alpha (ER-alpha) signaling pathway using the BG1 cell line - cell viability counter screen (AID 743081);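 also: compound given together with 17beta-estradiol as the ER stimulus; nearly all actives have a fitted effect of over 45% in size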; also: potency is read from the fitted curve at half-maximal effect
# Aromatase (Homo sapiens) = Aromatase (Homo sapiens) (UniProt P11511); experiment: qHTS assay to identify aromatase inhibitors (AID 743083); also: nearly all actives have a fitted effect of over 55% in size; also: potency is read from the fitted curve at half-maximal effect
# Aromatase (Homo sapiens), sequence (P11511 whole entry, looked up): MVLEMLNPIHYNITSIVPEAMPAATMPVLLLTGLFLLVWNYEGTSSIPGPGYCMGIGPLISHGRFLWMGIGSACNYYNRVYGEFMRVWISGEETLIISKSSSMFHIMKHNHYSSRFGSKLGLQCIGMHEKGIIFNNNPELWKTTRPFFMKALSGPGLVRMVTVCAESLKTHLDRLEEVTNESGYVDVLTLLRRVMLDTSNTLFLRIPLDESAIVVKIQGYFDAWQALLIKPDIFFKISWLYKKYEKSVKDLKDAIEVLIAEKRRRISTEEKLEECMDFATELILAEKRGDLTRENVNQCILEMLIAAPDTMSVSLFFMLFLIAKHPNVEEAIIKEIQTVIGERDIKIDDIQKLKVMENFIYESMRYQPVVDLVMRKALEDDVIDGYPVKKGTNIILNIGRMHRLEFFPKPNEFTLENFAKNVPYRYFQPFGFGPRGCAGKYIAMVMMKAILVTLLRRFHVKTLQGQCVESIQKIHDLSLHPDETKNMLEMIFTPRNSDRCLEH
# [13] = qHTS assay to identify aromatase inhibitors - cell viability counter screen (AID 743084);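 also: cells stimulated with testosterone during compound exposure; nearly all actives have a fitted effect of over 55% in size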; also: potency is read from the fitted curve at half-maximal effect
# [14] = qHTS assay to identify small molecule antagonists of the androgen receptor (AR) signaling pathway - cell viability counter screen (AID 743033; also: nearly all actives have a fitted effect of over 45% in size; also: potency is read from the fitted curve at half-maximal effect)
# [15] = target: Androgen receptor (Homo sapiens) (UniProt P10275); experiment: qHTS assay to identify small molecule antagonists of the androgen receptor (AR) signaling pathway (AID 743035; active = well fitted inhibition curve with a large enough effect in the signal ratio in the repeat runs, not every such curve was filed as active; inconclusive = weak or mixed curves, or effect the other way; inactive = no such curve, though single readings can be large or run the other way; the % refers to the signal ratio; also: potency is read from the fitted curve at half-maximal effect)
# Androgen receptor (Homo sapiens), sequence (P10275 whole entry, looked up): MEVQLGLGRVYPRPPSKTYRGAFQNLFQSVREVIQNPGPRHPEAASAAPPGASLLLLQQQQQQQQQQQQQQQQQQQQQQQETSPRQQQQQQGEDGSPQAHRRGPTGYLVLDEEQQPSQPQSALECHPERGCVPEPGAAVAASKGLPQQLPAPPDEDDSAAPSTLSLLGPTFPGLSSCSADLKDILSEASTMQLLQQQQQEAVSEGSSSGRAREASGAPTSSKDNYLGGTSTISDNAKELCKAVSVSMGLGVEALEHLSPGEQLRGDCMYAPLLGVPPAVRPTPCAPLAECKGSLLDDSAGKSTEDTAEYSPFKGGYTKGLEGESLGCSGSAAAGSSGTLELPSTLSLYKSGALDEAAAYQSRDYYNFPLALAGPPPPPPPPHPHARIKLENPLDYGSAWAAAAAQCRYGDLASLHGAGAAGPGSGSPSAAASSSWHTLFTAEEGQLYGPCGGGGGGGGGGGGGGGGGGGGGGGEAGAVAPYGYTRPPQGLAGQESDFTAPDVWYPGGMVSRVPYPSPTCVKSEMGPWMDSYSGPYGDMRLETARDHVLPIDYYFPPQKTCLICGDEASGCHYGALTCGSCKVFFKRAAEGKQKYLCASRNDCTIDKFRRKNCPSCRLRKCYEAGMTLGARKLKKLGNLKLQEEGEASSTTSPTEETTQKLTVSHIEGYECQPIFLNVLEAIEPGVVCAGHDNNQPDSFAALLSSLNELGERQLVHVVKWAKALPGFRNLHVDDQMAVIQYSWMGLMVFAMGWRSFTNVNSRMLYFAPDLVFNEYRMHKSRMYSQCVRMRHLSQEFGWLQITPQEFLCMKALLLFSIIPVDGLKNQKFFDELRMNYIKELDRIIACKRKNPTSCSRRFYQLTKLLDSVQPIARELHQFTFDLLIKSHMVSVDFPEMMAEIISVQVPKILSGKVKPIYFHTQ
# Summary of the method: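 Fluorescence from a beta-lactamase FRET substrate (LiveBLAzer B/G, 2 h, room temperature) measured inhibition of R1881-stimulated signaling in GeneBLAzer AR-UAS-bla HEK293 cells exposed to compound for 16 h at 37C.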
# [16] = target: Androgen receptor (Homo sapiens) (UniProt P10275); experiment: qHTS assay to identify small molecule agonists of the androgen receptor (AR) signaling pathway using the MDA cell line (AID 743040; also: % is scaled to controls: 0 for no effect and ±100 for the full control effect; nearly all actives have a fitted effect of over 20% in size)
# Summary of the method: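 MDA-kb2 breast carcinoma cells carrying MMTV-luciferase (responsive to AR and GR), plated 5 h then treated 16 h with compounds at 37C, 0% CO2. Read-out was ONE-Glo luminescence after 30 min at room temperature.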
# [17] = target: Androgen receptor (Homo sapiens) (UniProt P10275); experiment: qHTS assay to identify small molecule antagonists of the androgen receptor (AR) signaling pathway using the MDA cell line (AID 743042; also: nearly all actives have a fitted effect of over 55% in size; also: potency is read from the fitted curve at half-maximal effect)
# Summary of the method: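 MDA-kb2 breast carcinoma cells carrying MMTV-luciferase (AR/GR responsive) were co-treated with compounds and the agonist R1881 for 16 h at 37C. Inhibition read as ONE-Glo luminescence; CellTiter-Fluor fluorescence measured in parallel for cytotoxicity.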
# [18] = qHTS assay for identifying genotoxic compounds that show differential cytotoxicity against isogenic chicken DT40 cell lines with known DNA damage response pathways - wild type cell line (AID 743012); also: nearly all actives have a fitted effect of over 60% in size; also: potency is read from the fitted curve at half-maximal effect
# Summary of the method: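 Wild type DT40, 300 cells/well, ~0.5 h settle at 37 C/5% CO2; compounds in DMSO added by pintool; 40 h at 37 C/5% CO2; CellTiter-Glo, 30 min RT; luminescence.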
# [19] = qHTS assay for identifying genotoxic compounds that show differential cytotoxicity against isogenic chicken DT40 cell lines with known DNA damage response pathways - Rev3 mutant cell line (AID 743014)
compound,measurement,setting,value
CC(C)(C)C(=O)OCOC(=O)[C@@H]1N2C(=O)[C@@H](NC(=O)[C@H](N)c3ccccc3)[C@H]2SC1(C)C,Potency,[1],inactive
same,Potency,[2],inactive
same,Potency,[3],inactive
same,Potency,[4],inactive
same,Potency,[5],inactive
same,Potency,[6],inactive
same,Potency,[7],inactive
same,Potency,[8],inactive
same,Potency,[9],inactive
same,activation,[10]; at 32.5 µM (top of the series),0.598% (inactive)
same,Potency,[11],inactive
same,Potency,[12],inactive
same,Potency,Aromatase (Homo sapiens),inactive
same,Potency,[13],inactive
C=C(C)C(=O)OCC[N+](C)(C)C,Potency,[1],inactive
same,Potency,[2],38.4 µM (active)
same,Potency,[14],inactive
same,Potency,[15],inactive
same,Potency,[16],inactive
same,Potency,[3],inactive
same,Potency,[17],inactive
same,Potency,[4],60.9 µM (active)
same,Potency,[6],inactive
same,Potency,[8],inactive
same,Potency,[12],inactive
same,Potency,Aromatase (Homo sapiens),inactive
same,Potency,[13],inactive
Cc1ccc(O)c2ncccc12,Potency,[1],inactive
same,Potency,[2],4.73 µM (active)
same,Potency,[14],16.9 µM (active)
same,Potency,[15],26.8 µM (active)
same,Potency,[16],inactive
same,Potency,[17],13.3 µM (active)
same,Potency,[4],6.68 µM (active)
same,Potency,[5],6.68 µM (active)
same,Potency,[8],inactive
same,Potency,[9],inactive
same,Potency,[11],inactive
same,Potency,Aromatase (Homo sapiens),13.3 µM (active)
O=c1[nH]sc2ccccc12,Potency,[18],0.433 µM (active)
same,Potency,[19],0.433 µM (active)
same,Potency,[2],0.686 µM (active)
same,Potency,[14],24.5 µM (active)
same,Potency,[4],5.45 µM (active)
same,Potency,[5],3.06 µM (active)
same,Potency,[7],inactive
same,Potency,[8],inactive
same,Potency,[9],inactive
same,activation,[10]; at 70.3 µM (top of the series),-22% (inactive)
same,Potency,[11],inactive
same,Potency,[12],inactive
same,Potency,Aromatase (Homo sapiens),30.6 µM (active)
same,Potency,[13],24.3 µM (active)
CC(C)(C)NC(=O)[C@@H]1C[C@@H]2CCCC[C@@H]2CN1C[C@@H](O)[C@H](Cc1ccccc1)NC(=O)[C@H](CC(N)=O)NC(=O)c1ccc2ccccc2n1,Potency,[18],26.6 µM (active)
same,Potency,[19],13.3 µM (active)
same,Potency,[14],49.6 µM (active)
same,Potency,[4],13.3 µM (active) and 24.7 µM (active)
same,Potency,[5],21.1 µM (active) and 31 µM (active)
same,Potency,[9],inactive
same,Potency,[12],23.7 µM (active) and 49.2 µM (active)
same,Potency,Aromatase (Homo sapiens),29.8 µM (active) and 31 µM (active)
same,Potency,[13],11.9 µM (active) and 13.9 µM (active)
CN(C)C(=O)C1(N2CCCCC2)CCN(CC[C@@]2(c3ccc(Cl)c(Cl)c3)CN(C(=O)c3ccccc3)CCO2)CC1,Potency,[18],7.19 µM (active)
same,Potency,[19],8.07 µM (active)
same,Potency,[14],16.2 µM (active)
same,Potency,[16],inactive
same,Potency,[3],50.9 µM (active)
same,Potency,[17],28.6 µM (active)
same,Potency,[4],5.09 µM (active)
same,Potency,[5],4.54 µM (active)
same,Potency,[8],51.3 µM (active)
same,Potency,[12],64.1 µM (active)
same,Potency,Aromatase (Homo sapiens),40.4 µM (active)
same,Potency,[13],50.9 µM (active)
C/C=C1/C(=O)C[C@H]2[C@@H]3CCC4=CC(=O)CC[C@]4(C)[C@H]3CC[C@]12C,Potency,[19],13.6 µM (active)
same,Potency,[2],19.3 µM (active)
same,Potency,[3],inactive
same,Potency,[4],inactive
same,Potency,[5],9.66 µM (active)
same,Potency,[6],inactive
same,Potency,[8],inactive
same,Potency,[9],inactive
same,Potency,[12],inactive
CCCCCCCCS(=O)C(C)Cc1ccc2c(c1)OCO2 (configuration not stated),Potency,[19],69.9 µM (active)
same,Potency,[2],69.9 µM (active)
same,Potency,[16],inactive
same,Potency,[4],69.9 µM (active)
same,Potency,[5],62.3 µM (active)
same,Potency,[6],inactive
same,Potency,[8],inactive
same,Potency,[9],inactive
same,Potency,[12],inactive
C=C(C)C(=O)OCC(O)COc1ccc(C(C)(C)c2ccc(OCC(O)COC(=O)C(=C)C)cc2)cc1 (configuration not stated),Potency,[18],5.45 µM (active)
same,Potency,[19],6.86 µM (active)
same,Potency,[2],6.86 µM (active)
same,Potency,[14],24.5 µM (active)
same,Potency,[3],21.7 µM (active)
same,Potency,[5],61.1 µM (active)
same,Potency,[6],inactive
same,Potency,[8],43.6 µM (active)
same,Potency,[9],inactive
same,Potency,Aromatase (Homo sapiens),30.6 µM (active)
same,Potency,[13],61.1 µM (active)
O=C(O)c1c(Cl)cccc1Cl,Potency,[18],inactive
same,Potency,[2],inactive
same,Potency,[14],inactive
same,Potency,[4],inactive
same,Potency,[5],inactive
same,Potency,[6],inactive
same,Potency,[8],inactive
same,Potency,[12],inactive
same,Potency,Aromatase (Homo sapiens),inactive
same,Potency,[13],inactive
CCCCc1oc2ccc(NS(C)(=O)=O)cc2c1C(=O)c1ccc(OCCCN(CCCC)CCCC)cc1,Potency,[18],9.44 µM (active)
same,Potency,[2],18.8 µM (active)
same,Potency,[14],21.3 µM (active)
same,Potency,[4],10.6 µM (active)
same,Potency,[5],11.9 µM (active)
same,Potency,Aromatase (Homo sapiens),29.8 µM (active)
same,Potency,[13],29.8 µM (active)
O=C1C=CC(=O)N1c1ccc(Cc2ccc(N3C(=O)C=CC3=O)cc2)cc1,Potency,[18],0.969 µM (active)
same,Potency,[19],1.22 µM (active)
same,Potency,[2],1.54 µM (active)
same,Potency,[14],17.4 µM (active)
same,Potency,[3],54.5 µM (active)
same,Potency,[4],10.9 µM (active)
same,Potency,[5],8.63 µM (active)
same,Potency,[6],inactive
same,Potency,[8],21.9 µM (active)
same,Potency,[12],inactive
same,Potency,Aromatase (Homo sapiens),9.69 µM (active)
same,Potency,[13],9.69 µM (active)
CSc1ccc2c(c1)C(N1CCN(C)CC1)Cc1ccccc1S2 (configuration not stated),Potency,[18],5.96 µM (active)
same,Potency,[2],9.44 µM (active)
same,Potency,[3],inactive
same,Potency,[4],7.5 µM (active)
same,Potency,[5],8.41 µM (active)
same,Potency,[9],inactive
same,activation,[10]; at 70.3 µM (top of the series),-16.2% (inactive)
same,Potency,[11],inactive
same,Potency,[12],inactive
CC[C@H](c1ccc(O)cc1)[C@@H](CC)c1ccc(O)cc1,Potency,[18],12.2 µM (active)
same,Potency,[19],10.1 µM (active) and 13.7 µM (active)
same,Potency,[2],19.3 µM (active)
same,Potency,[14],inactive
same,Potency,[15],8.11 µM (active) and 21.9 µM (active)
same,Potency,[16],inactive
same,Potency,[3],inactive
same,Potency,[17],inactive and 54.5 µM (active)
same,Potency,[4],30.6 µM (active)
same,Potency,[5],19.3 µM (active)
same,Potency,[6],inactive
same,Potency,[7],inactive
same,Potency,[8],inactive
same,Potency,[9],0.0002 µM [inconclusive] (active)
same,activation,[9],38.2% [inconclusive] (active)
same,activation,[10]; at 32.5 µM (top of the series),58.6% (active)
same,activation,[10]; at 70.3 µM (top of the series),-55.2% (active)
same,Potency,[11],68.6 µM (active)
same,Potency,[12],inactive
same,Potency,Aromatase (Homo sapiens),inactive and 27.3 µM (active)
same,Potency,[13],inactive
